Assay [1] in a line: P-glycoprotein substrates identified in KB-8-5-11 adenocarcinoma cell line, qHTS therapeutic library screen (AID 1346987). Note: nearly all actives have a fitted effect of over 65% in size. Note: potency is the fitted concentration of half-maximal effect. In a few lines: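 In this qHTS, P-gp-rich KB-8-5-11 cells received library compounds across a concentration range. Viability was quantified by luminescence after 72 h at 37 degree C.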
The nature of assay [2]: Primary qHTS for inhibitors of nuclear receptor binding SET domain protein 2 (NSD2) in an isogenic RCH-ACV NSD2 p.E1099K mutant (9B) (AID 1645876). Note: nearly all actives have a fitted effect of over 70% in size. Note: potency is the fitted concentration of half-maximal effect.
Assay [3] is described as follows: Primary qHTS for inhibitors of nuclear receptor binding SET domain protein 2 (NSD2) in an RCH-ACV wild type WT cells (2C) (AID 1645877). Note: nearly all actives have a fitted effect of over 70% in size. Note: potency is the fitted concentration of half-maximal effect. A general note: In qHTS, concentration-response curves come from the screen itself.
Assay [4] concerns the target Glutathione peroxidase 1 (Homo sapiens) (UniProt P07203). Nature of the assay: Primary qHTS Assay for Inhibitors of Recombinant Selenoprotein Glutathione Peroxidase 1 (GPX1) (AID 1845191). Note: nearly all actives have a fitted effect of over 65% in size. In a few lines: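 GPX1 10 nM, GR 100 nM, GSH 1 mM, NADPH 0.5 mM, CHP 0.5 mM (final). 30-min cpd preincubation, RT. Ex340/Em450 read t=0, t=15 min.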
A short description of assay [5]: qHTS drug screen for cell cycle checkpoint inhibitors in PARPi-resistant BRCA-mutant ovarian cancer cell lines. (AID 1963452; calls by dose curve). The following applies: PEO1/OlaR viability, CellTiter-Glo luminescence, 96 h, stronger effect = lower value. In a few lines: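 PEO1, PEO4 and PEO1/OlaR ovarian cancer cells, 600 per well, exposed 96 h at 37C to a dilution series. Viability read by CellTiter-Glo luminescence, normalized to DMSO and empty wells; activity summarized as Z-AUC.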

A short description of assay [6]: qHTS to identify inhibitors of the type 1 interferon - major histocompatibility complex class I in skeletal muscle: primary screen against the NCATS Mechanism Interrogation Plate v5.0 (MIPE) Libary (AID 1347411).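 Note: plate controls were vehicle for no effect and reference inhibitor for full effect; nearly all actives have a fitted effect of over 65% in size.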 In a few lines: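 HLA-B HiBit myoblasts, dexamethasone-free medium + 4 ng/ml IFN-b, 24 h compound, 11-pt 1:3 from 46 uM final. Readout: Nano-Glo HiBiT lytic luminescence after 10 min lysis, RT.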

For assay [7], the target named is Phospholipid hydroperoxide glutathione peroxidase GPX4 (Homo sapiens) (UniProt P36969). Nature of the assay: Primary qHTS Assay for Inhibitors of Recombinant Selenoprotein Glutathione Peroxidase 4 (GPX4) (AID 1845192). Note: series mostly up to about 50 µM; nearly all actives have a fitted effect of over 65% in size. The following applies: outcome: dose series up to 50 µM unless noted. In a few lines: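 qHTS, GR-coupled: GPX4 200 nM + cpd 30 min RT → GSH 1 mM, NADPH 0.5 mM, GR 100 nM → CHP 0.5 mM start; fluor 340/450 at t0 and t15 min; no-enzyme wells as control.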
Phospholipid hydroperoxide glutathione peroxidase GPX4 (Homo sapiens), sequence (P36969 whole entry, looked up): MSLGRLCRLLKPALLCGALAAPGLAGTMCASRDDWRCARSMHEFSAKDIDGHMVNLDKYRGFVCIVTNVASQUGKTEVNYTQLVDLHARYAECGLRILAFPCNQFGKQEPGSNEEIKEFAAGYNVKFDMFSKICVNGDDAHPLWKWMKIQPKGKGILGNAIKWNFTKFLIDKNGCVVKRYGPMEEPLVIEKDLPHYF

Setting [8] is: measured here: PEO1 parental Z-AUC.

Inconclusive results are not listed. Calls of active or inactive are those of the source. Unless noted, calls come from the whole dose curve; as a rule, active = well fitted curve in the direction sought with a large enough effect; inconclusive = small, poorly fitted or top-dose-only effect, or another doubt; inactive = no such curve, though single readings can be large; an effect the other way counts as inactive or inconclusive.

Glutathione peroxidase 1 (Homo sapiens), sequence (P07203 whole entry, looked up): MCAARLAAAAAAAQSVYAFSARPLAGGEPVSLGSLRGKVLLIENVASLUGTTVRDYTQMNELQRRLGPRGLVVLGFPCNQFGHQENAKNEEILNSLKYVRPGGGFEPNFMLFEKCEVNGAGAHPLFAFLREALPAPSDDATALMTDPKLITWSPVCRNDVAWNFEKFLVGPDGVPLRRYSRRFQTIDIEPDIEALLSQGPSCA

On to `CN[C@@H]1C[C@H]2O[C@@](C)([C@@H]1OC)n1c3ccccc3c3c4c(c5c6ccccc6n2c5c31)C(=O)N[C@H]4O`, for which the Potency in assay [1] is 841 nM (active); in assay [2], 21.5 nM (active); in assay [3], 30.3 nM (active). Also, the outcome in assay [4] was “inactive [at 9.52 µM]”. Also, the Z-AUC was -0.878 (inactive) in assay [5], -0.367 in assay [5] (setting [8]) and -0.638 in assay [5] (measured here: PEO4 Z-AUC).

With `CCCCN(CCCC)C(=S)[S-].CCCCN(CCCC)C(=S)[S-].[Zn+2]`, the Potency entry in assay [1] is “inactive”.

For `CNC(=O)c1ccc(-c2cnc3cnc(C(=O)N(C)c4ccc(Cl)cc4)cn23)cc1`, the Potency result in assay [1] and in assay [4] was “inactive” throughout.

On to `COc1cc(/C=C\c2ccc(O)cc2)cc(OC)c1`, for which the Potency result in assay [1] and in assay [4] was “inactive” in each case. In addition, the Potency in assay [2] was 6510 nM (active).

With `NS(=O)(=O)c1ccc(N=Nc2c(O)[nH]c3ccc(Br)cc23)cc1`, the Potency in assay [1] is 11600 nM (active). In addition, the Potency entry in assay [4] is “inactive”.

On to `O=c1cc(-c2ccc(O)cc2)oc2cc(OC3OC(CO)C(O)C(O)C3O)c(C3OC(CO)C(O)C(O)C3O)c(O)c12` (stereo not drawn), for which the Potency result in assay [1], in assay [2], in assay [3] and in assay [4] was “inactive” each time.

`CN(CCO)C1CCN(c2ccc(Nc3ncc4c5ccnc(F)c5n(C5CCCC5)c4n3)nc2)CC1`: the Potency in assay [1] was 11200 nM (active); in assay [2] it was 574 nM (active); in assay [3], 512 nM (active). For the same molecule, the Potency entry in assay [6], in assay [4] and in assay [7] was “inactive” throughout. Moreover, the Z-AUC in assay [5] was -1.43 (inactive); in assay [5] (setting [8]), -0.563; in assay [5] (measured here: PEO4 Z-AUC), -1.
